Only some compounds are listed: those with a hit (about 4.6% of all), similar ones and a draw of the others.
DAX1 inh-1 = blocks DAX1 repression of SF-1 activated StAR promoter. HEK293T StAR-luciferase reporter, SF-1/DAX-1 repression relief. inhibition, % at 6.8 µM. 1.1% of 370,000 active. AID 652010;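 active = inhibition above the mean over all tested compounds plus 3 SD, cut at about 3.6% in these data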;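 also: 0% = DAX-1 cells with DMSO and 100% = cells lacking DAX-1 with DMSO; higher inhibition means more luminescence from relief of DAX-1 repression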
DAX1 inh-2 = inhibitors of human orphan nuclear receptor DAX1 (NR0B1); P51843; HEK293 Gal4-DAX1 luciferase reporter, luminescence; inhibition, % at 6.75 µM; 0.99% of 340,000 active;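 active = inhibition above the mean over all tested compounds plus 3 SD, cut at about 4.2% in these data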;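 also: 0% = DAX1-transfected cells with DMSO and 100% = empty-vector control cells with DMSO; inhibition shows as a rise in luminescence from relieved DAX1 repression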
Target sequence (P51843 207-470 limits assumed): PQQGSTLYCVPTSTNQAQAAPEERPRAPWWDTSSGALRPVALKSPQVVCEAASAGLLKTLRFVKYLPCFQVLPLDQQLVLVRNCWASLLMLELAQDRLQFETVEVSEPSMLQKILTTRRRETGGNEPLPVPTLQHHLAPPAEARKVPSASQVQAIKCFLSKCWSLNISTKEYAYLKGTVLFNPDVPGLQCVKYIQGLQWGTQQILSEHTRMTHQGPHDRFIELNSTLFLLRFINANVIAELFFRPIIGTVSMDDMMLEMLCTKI
ssDAF12 agonist = activators of S. stercoralis DAF-12 nuclear receptor. HEK293 ssDAF-12/GRIP1 lit1-tk-luc reporter, luminescence; % of 3 µM dafachronic acid response. activation, % at 6.8 µM. 1% of 370,000 active. AID 652126;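 active = activation above the mean over all tested compounds plus 3 SD, cut at about 0.9% in these data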;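 also: 0% = DMSO-only wells and 100% = 3 µM delta7-dafachronic acid wells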
hgDAF-12 ag = agonists of H. glycines DAF-12 nuclear receptor; 1.8% of 370,000 active; AID 687014; HEK293 GAL4-hgDAF12 UAS-luciferase reporter, agonist luminescence; normalized to butyrate control; activation, % at 6.8 µM;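 active = activation above a cutoff set at the mean of all screened compounds plus 3 SD, cut at about 10% in these data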;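 also: 0% = DMSO wells and 100% = sodium butyrate wells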
hcDAF12 agonist = activators of H. contortus DAF-12 nuclear receptor | HEK293 hcDAF-12 lit1-tk-luc reporter, luminescence; 0% DMSO, 100% Δ7-dafachronic acid | activation, % at 6.8 µM | 1.4% of 370,000 active | AID 652067;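 active = activation above the mean of all tested compounds plus 3 SD, cut at about 5.5% in these data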;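 also: 100% = response to 3 µM Δ7-dafachronic acid high control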
Wee1 stabilizer = human Wee1 degradation inhibition, primary screen. P30291. HeLa Luc-Wee1K328M stability, luciferase luminescence; 100% = proteasome inhibitor MG132 effect. reporter increase, % at 5 µM. AID 1321. 1.2% of 220,000 active;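 active = activation above the mean of all tested compounds plus 3 SD, set per screening run, cut at about 8.8% in these data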;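 also: cells exposed to compound for 20 h before luminescence read; 0% = DMSO alone and 100% = MG132 at 30 µM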
An asterisk follows results filed as active; / = no result shown.

SMILES	DAX1 inh-1	DAX1 inh-2	ssDAF12 agonist	hgDAF-12 ag	hcDAF12 agonist	Wee1 stabilizer
COc1ccccc1-c1nn2c(-c3ccco3)nnc2s1	3	5.9*	0	8	2	6
Cc1cc(C)n(-c2ncccc2[N+](=O)[O-])n1	-1	0	0	0	1	5
COC(=O)Cn1c(C(O)c2ccccc2)nc2ccccc21 (centres undefined)	0	3	1.7*	-1	2	/
O=C(Nc1ccc(Cl)cc1Cl)c1cc2ccccc2o1	2	2	2.2*	7	5	/
CNCC(O)Cn1c2c(c3ccccc31)CCCC2 (centres undefined)	0	1	6.8*	0	-2	-3
CCCS(=O)(=O)NC(=O)C1(C)CCCN(C(=O)c2c(-c3ccccc3)noc2C)C1 (centres undefined)	0	/	-1	0	2	/
Cn1nnnc1SCC(=O)Nc1nc2c(F)c(F)c(F)cc2s1	0	-1	-1	2	0	/
O=C(NNC(=O)c1ccc(Br)s1)c1csc(N2CCOCC2)n1	0	2	-1	1	-1	/
O=C(c1ccco1)N1CCN(c2nc3ccsc3c(=O)s2)CC1	1	5.1*	-2	4	-2	0
COc1ccc(COc2ccc3c(C)cc(=O)oc3c2)cc1	1	4	-1	12*	0	/
COP(=O)(OC)C(NC(=O)OCc1ccccc1)C(C)C (centres undefined)	0	/	0	0	-1	/
COc1ccc2nc(/C(C#N)=C\c3ccc(C(=O)O)cc3)[nH]c2c1	2	0	0	13*	4	4
CCc1nc2ccc(C(=O)NCCN3CCNC3=O)cn2c1N(CCC(C)C)CCN(C)C	0	/	-1	2	-1	/
CC(NC(=O)CSc1nnnn1C1CC1)c1ccccc1Br (centres undefined)	-3	-1	-1	0	-1	/
CCOc1ccccc1N1CCN(CC(=O)Nc2nccs2)CC1	1	-1	-1	1	-1	/
CC(C)(C)c1ccc(C(=O)NCCC(=O)Nc2ccc3c(c2)OCCO3)cc1	-5	-2	-2	-7	-4	/
CCC(C(=O)NCc1ccccc1)n1c(CSCCOc2ccccc2)nc2ccccc21 (centres undefined)	-3	/	-3	-16	-7	/
CN(C)c1ccc(C(=O)OCC(=O)N2CCCC2)cc1	0	1	0.9*	3	0	/
CCCCOc1ccc(S(=O)(=O)NC(=O)C2(C)CCN2C(=O)CCc2ccccc2)cc1 (centres undefined)	0	/	-2	-2	-1	/
O=C(Cn1ccc([N+](=O)[O-])n1)N1CCCCC1	0	5.5*	-1	-1	-1	2
COc1ccccc1N1CCN(Cc2c[nH]c3ccccc23)CC1	-1	/	0	1	2	-1
Cc1csc(N/N=C/c2c(F)cccc2Cl)n1	0	1	0	2	6.5*	/
CCCn1c(C)cs/c1=N\C(=S)Nc1ccccc1	0	0	-1	-1	1	5
Cc1ccccc1CN1CCCCC(NC(=O)C2CCC2)C1=O (centres undefined)	0	/	1.9*	-1	1	/
Cc1cccc(S(=O)(=O)N[C@@H]2CC[C@@H](CCNS(=O)(=O)c3ccccc3F)O[C@@H]2CO)c1	-1	/	-1	-1	0	/
Cc1cc(C)c(S(=O)(=O)Nc2nnc(CC(C)C)s2)c(C)c1	0	4.4*	-1	1	-2	/
O=C(/C=C/c1ccc2c(c1)OCO2)Nc1nc2ccc(F)cc2s1	2	4.8*	1	7	3	-2
COc1ccc(-c2nnc(-c3ccccc3O)o2)cc1	2	1	0	12*	2	/
N/C(Cc1ccc(Cl)cc1Cl)=N\OC(=O)Cc1cccs1	0	1	-1	3	3	-3
